# Several values for one entry are separate records, joined by “and”; a condition that tells them apart may be missing. Equal values may be shown once. The source holds several records for some structures; these can differ, active in one and inactive in another. Activity calls are given as the source filed them. How the source made its calls: active means hit-call score of the fitted dose curve at least 0.9, where 1 is the maximum; inactive means score below 0.9.
# Key:
# [1] = read-out: Interleukin-1 alpha (IL1a), IL1A (gene 3552); test: BSK_KF3CT_IL1a: BioMAP Diversity Plus: KF3CT Assay for Interleukin-1 alpha (IL1a) Biomarker Activity (AID 2283070); conditions: primary human keratinocytes with fibroblasts; actives raise or lower the signal
# Outline: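 Primary skin co-culture (keratinocytes, foreskin fibroblasts), 24 h exposure; ELISA for IL-1a; bidirectional curve fit vs DMSO.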
# [2] = read-out: Transforming growth factor beta 1 (TGFb1), TGFB1 (gene 7040); test: BSK_KF3CT_TGFb1: BioMAP Diversity Plus: KF3CT Assay for Transforming growth factor beta 1 (TGFb1) Biomarker Activity (AID 2283072); conditions: primary human keratinocytes with fibroblasts; actives raise or lower the signal
# Outline: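 KF3CT co-culture (keratinocytes + fibroblasts), 24 h exposure → TGF-b1 ELISA → bidirectional fit, DMSO = baseline. Parallel SRB total-protein staining (0.1% SRB, 10% TCA fixation, 560 nm) for cytotoxicity.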
# [3] = read-out: C-C motif chemokine 2 (Homo sapiens) (UniProt P13500); test: BSK_KF3CT_MCP1: BioMAP Diversity Plus: KF3CT Assay for Monocyte Chemoattractant Protein 1 (MCP1/CCL2) Biomarker Activity (AID 2283073); conditions: primary human keratinocytes with fibroblasts; actives raise or lower the signal
# Outline: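 Biomarker MCP-1 is measured by ELISA in primary human keratinocytes co-cultured with foreskin fibroblasts, 24 h after chemical treatment; DMSO serves as the negative control and activity baseline.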
# [4] = read-out: Matrix Metallopeptidase 9 (MMP9), MMP9 (gene 4318); test: BSK_KF3CT_MMP9: BioMAP Diversity Plus: KF3CT Assay for Matrix Metallopeptidase 9 (MMP9) Biomarker Activity (AID 2283074); conditions: primary human keratinocytes with fibroblasts; actives raise or lower the signal;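 on AC50: MMP9 protein level quantified by ELISA in the co-culture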
# Outline: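 ELISA read-out of MMP-9 at 24 h post-dosing in a co-culture of human skin keratinocytes and foreskin fibroblasts. Gain or loss of signal was fitted in both directions against DMSO.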
# [5] = read-out: urokinase plasminogen activator (uPA), PLAU (gene 5328); test: BSK_KF3CT_uPA: BioMAP Diversity Plus: KF3CT Assay for urokinase plasminogen activator (uPA) Biomarker Activity (AID 2283075); conditions: primary human keratinocytes with fibroblasts; actives raise or lower the signal
# Outline: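 Skin co-culture (keratinocytes + foreskin fibroblasts), human primary; 24 h post-dose; uPA by ELISA; gain/loss fit vs DMSO baseline.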
# CD40, CD40 (gene 958) [6] = test: BSK_LPS_CD40: BioMAP Diversity Plus: LPS Assay for CD40 Biomarker Activity (AID 2283076); conditions: primary human HUVEC with PBMC; actives raise or lower the signal
# Outline: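 Using a multiplexed primary human co-culture (umbilical vein endothelium plus PBMC), CD40 was read by ELISA 24 h after dosing, with cytotoxicity tracked by sulforhodamine B staining of parallel cultures and activity fitted bidirectionally versus DMSO.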
# [7] = read-out: Interleukin-8 (IL8), CXCL8 (gene 3576); test: BSK_LPS_IL8: BioMAP Diversity Plus: LPS Assay for Interleukin-8 (IL8) Biomarker Activity (AID 2283078); conditions: primary human HUVEC with PBMC; actives raise or lower the signal
# Outline: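 In this LPS system, chemical-treated human umbilical vein endothelium/PBMC co-cultures were harvested at 24 h for IL-8 ELISA.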
# [8] = BSK_LPS_SRB: Viability Assessment in the BioMAP Diversity Plus: LPS Assay (AID 2283079); conditions: primary human HUVEC with PBMC;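 further: total protein by sulforhodamine B absorbance as a cytotoxicity measure; measured one day after compound addition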
# Outline: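 Cytotoxicity endpoint in human endothelial–PBMC co-culture: 24 h exposure, then SRB (0.1%) staining, 560 nm read.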
# [9] = read-out: Interleukin-1 alpha (IL1a), IL1A (gene 3552); test: BSK_LPS_IL1a: BioMAP Diversity Plus: LPS Assay for Interleukin-1 alpha (IL1a) Biomarker Activity (AID 2283080); conditions: primary human HUVEC with PBMC; actives raise or lower the signal
# Outline: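 Primary human HUVEC and PBMC co-culture stimulated with LPS is dosed and harvested at 24 h. Both increases and decreases in ELISA-measured IL-1a are scored relative to DMSO.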
# [10] = read-out: Monocyte Chemoattractant Protein-1 (MCP1), CCL2 (gene 6347); test: BSK_LPS_MCP1: BioMAP Diversity Plus: LPS Assay for Monocyte Chemoattractant Protein-1 (MCP1) Biomarker Activity (AID 2283081); conditions: primary human HUVEC with PBMC; actives raise or lower the signal;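 on AC50: secreted MCP-1 protein quantified by ELISA in culture supernatant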
# Outline: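 Values derive from bidirectional fitting against DMSO of ELISA-measured MCP-1 in a human primary endothelial and mononuclear cell co-culture, 24 h after chemical addition under LPS activation.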
# [11] = BSK_LPS_PGE2: BioMAP Diversity Plus: LPS Assay for Prostaglandin E2 (PGE2) Biomarker Activity (AID 2283082); conditions: primary human HUVEC with PBMC; actives raise or lower the signal;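 on AC50: secreted prostaglandin E2 measured by ELISA in LPS-stimulated co-culture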
# Outline: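 Compounds were added to the LPS co-culture of endothelium and PBMC, and PGE2 was measured by ELISA after 24 h. Responses in either direction were fitted with DMSO as baseline.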
# [12] = read-out: Macrophage colony-stimulating factor (MCSF), CSF1 (gene 1435); test: BSK_LPS_MCSF: BioMAP Diversity Plus: LPS Assay for Macrophage colony-stimulating factor (MCSF) Biomarker Activity (AID 2283083); conditions: primary human HUVEC with PBMC; actives raise or lower the signal
# Outline: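 Bidirectional fit versus DMSO of ELISA-measured M-CSF in co-cultured human umbilical vein endothelial cells and PBMC, sampled 24 h after dosing.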
# [13] = read-out: Tissue Factor, F3 (gene 2152); test: BSK_LPS_TissueFactor: BioMAP Diversity Plus: LPS Assay for Tissue Factor Biomarker Activity (AID 2283084); conditions: primary human HUVEC with PBMC; actives raise or lower the signal
# Outline: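 Read-out: CD142 ELISA, 24 h. System: LPS-driven human endothelial/PBMC co-culture. Analysis: up- or down-signal fitted against DMSO.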
# [14] = read-out: Tumor necrosis factor (Homo sapiens) (UniProt P01375); test: BSK_LPS_TNFa: BioMAP Diversity Plus: LPS Assay for Tumour Necrosis Factor alpha (TNFa) Biomarker Activity (AID 2283085); conditions: primary human HUVEC with PBMC; actives raise or lower the signal;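 on AC50: TNFa protein level quantified by ELISA in the co-culture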
# Outline: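 Cells (umbilical vein endothelium plus peripheral blood mononuclear cells) were dosed with chemical, incubated 24 h, then TNFa was quantified by ELISA; values derive from bidirectional fitting with DMSO as baseline.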
# CD40, CD40 (gene 958) [15] = test: BSK_SAg_CD40: BioMAP Diversity Plus: SAg Assay for CD40 Biomarker Activity (AID 2283088); conditions: primary human HUVEC with PBMC; actives raise or lower the signal
# Outline: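 Endpoint derived by fitting increases or decreases versus DMSO controls. CD40 is detected by fluorescence ELISA in a human vascular co-culture of endothelium and PBMC at 24 h.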
# CD69, CD69 (gene 969) = test: BSK_SAg_CD69: BioMAP Diversity Plus: SAg Assay for CD69 Biomarker Activity (AID 2283089); conditions: primary human HUVEC with PBMC; actives raise or lower the signal;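 on AC50: cell surface CD69 protein quantified by ELISA with fluorescence detection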
# Outline: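 Primary human vascular co-culture (umbilical vein endothelium with peripheral blood mononuclear cells) exposed to test chemical for 24 h. CD69 levels quantified by fluorescence ELISA; DMSO served as negative control for bidirectional fitting.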
# [16] = read-out: E-selectin (Homo sapiens) (UniProt P16581); test: BSK_LPS_Eselectin: BioMAP Diversity Plus: LPS Assay for Eselectin Biomarker Activity (AID 2283077); conditions: primary human HUVEC with PBMC; actives raise or lower the signal
# Outline: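 Dose chemical onto LPS-driven HUVEC/PBMC co-culture; after 24 h, run ELISA for E-selectin; fit up- and down-going responses relative to DMSO control.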
# [17] = read-out: Vascular cell adhesion molecule 1 (VCAM1), VCAM1 (gene 7412); test: BSK_LPS_VCAM1: BioMAP Diversity Plus: LPS Assay for Vascular cell adhesion molecule 1 (VCAM1) Biomarker Activity (AID 2283086); conditions: primary human HUVEC with PBMC; actives raise or lower the signal
# Outline: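 Cells are dosed in an LPS-stimulated endothelial/mononuclear co-culture and, after 24 h, VCAM-1 is quantified by ELISA. Activity in either direction is fitted relative to the DMSO negative control.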
# CD38, CD38 (gene 952) = test: BSK_SAg_CD38: BioMAP Diversity Plus: SAg Assay for CD38 Biomarker Activity (AID 2283087); conditions: primary human HUVEC with PBMC; actives raise or lower the signal
# Outline: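 CD38 quantified by ELISA (fluorescence) in a superantigen-activated endothelial cell–PBMC co-culture at 24 h post-dose. Activity fitted in both directions relative to DMSO; parallel SRB and Alamar Blue cytotoxicity read-outs.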
# Sequence of Tumor necrosis factor (Homo sapiens) (P01375 whole entry, looked up): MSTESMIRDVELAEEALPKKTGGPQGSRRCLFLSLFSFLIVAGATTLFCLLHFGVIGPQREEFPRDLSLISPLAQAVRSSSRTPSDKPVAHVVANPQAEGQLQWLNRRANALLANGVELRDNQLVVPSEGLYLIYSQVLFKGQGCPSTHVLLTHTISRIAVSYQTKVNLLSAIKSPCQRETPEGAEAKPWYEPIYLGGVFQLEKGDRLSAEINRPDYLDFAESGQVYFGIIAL
# Sequence of E-selectin (Homo sapiens) (P16581 whole entry, looked up): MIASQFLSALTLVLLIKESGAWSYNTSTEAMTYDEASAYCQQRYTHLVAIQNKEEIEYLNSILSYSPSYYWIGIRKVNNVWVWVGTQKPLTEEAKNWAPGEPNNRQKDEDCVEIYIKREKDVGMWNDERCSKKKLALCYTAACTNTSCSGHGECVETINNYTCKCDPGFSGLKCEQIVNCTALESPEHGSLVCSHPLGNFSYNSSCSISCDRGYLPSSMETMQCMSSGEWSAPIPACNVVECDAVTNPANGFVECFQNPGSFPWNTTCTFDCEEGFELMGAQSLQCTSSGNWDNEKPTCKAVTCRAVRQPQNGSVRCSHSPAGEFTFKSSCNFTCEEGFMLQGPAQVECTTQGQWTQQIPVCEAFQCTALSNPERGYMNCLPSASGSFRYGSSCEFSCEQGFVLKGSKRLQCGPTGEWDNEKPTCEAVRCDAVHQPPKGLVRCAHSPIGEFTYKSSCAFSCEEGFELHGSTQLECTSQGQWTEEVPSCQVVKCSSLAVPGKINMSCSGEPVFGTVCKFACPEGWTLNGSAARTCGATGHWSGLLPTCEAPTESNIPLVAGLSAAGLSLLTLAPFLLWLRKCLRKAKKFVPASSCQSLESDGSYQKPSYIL
smiles,measurement,setting,value
CCCCCCC=O,outcome,[1],inactive
same,outcome,[2],inactive
same,outcome,[3],inactive
same,outcome,[4],inactive
same,outcome,[5],inactive
same,outcome,"CD40, CD40 (gene 958) [6]",inactive
same,outcome,[7],inactive
same,outcome,[8],inactive
same,outcome,[9],inactive
same,outcome,[10],inactive
same,outcome,[11],inactive
same,outcome,[12],inactive
same,outcome,[13],inactive
same,outcome,[14],inactive
same,outcome,"CD40, CD40 (gene 958) [15]",inactive
same,outcome,"CD69, CD69 (gene 969)",inactive
c1ccc2sc(SSN3CCOCC3)nc2c1,AC50,[1],12.2 µM (active)
same,outcome,[2],inactive
same,AC50,[3],12.2 µM (active)
same,AC50,[4],12.6 µM (active)
same,AC50,[5],12.9 µM (active)
same,outcome,"CD40, CD40 (gene 958) [6]",inactive
same,outcome,[7],inactive
same,outcome,[8],inactive
same,outcome,[9],inactive
same,outcome,[10],inactive
same,outcome,[11],inactive
same,AC50,[12],12.2 µM (active)
same,outcome,[13],inactive
same,outcome,[14],inactive
same,outcome,"CD40, CD40 (gene 958) [15]",inactive
same,outcome,"CD69, CD69 (gene 969)",inactive
O=C(O)C(F)(F)C(F)(F)C(F)(F)C(F)(F)C(=O)O,outcome,[1],inactive
same,outcome,[3],inactive
same,outcome,[4],inactive
same,outcome,[5],inactive
same,outcome,"CD40, CD40 (gene 958) [6]",inactive
same,outcome,[16],inactive
same,AC50,[7],30 µM (active)
same,outcome,[7],inactive
same,outcome,[8],inactive
same,outcome,[9],inactive
same,outcome,[10],inactive
same,outcome,[11],inactive
same,outcome,[12],inactive
same,outcome,[13],inactive
same,outcome,[14],inactive
same,outcome,"CD40, CD40 (gene 958) [15]",inactive
same,outcome,"CD69, CD69 (gene 969)",inactive
c1ccc2c(c1)[nH]c1ccccc12,outcome,[1],inactive
same,outcome,[2],inactive
same,outcome,[3],inactive
same,outcome,[4],inactive
same,outcome,[5],inactive
same,outcome,"CD40, CD40 (gene 958) [6]",inactive
same,AC50,[7],0.017 µM (active)
same,outcome,[7],inactive
same,outcome,[8],inactive
same,outcome,[9],inactive
same,outcome,[10],inactive
same,outcome,[11],inactive
same,outcome,[12],inactive
same,outcome,[13],inactive
same,outcome,[14],inactive
same,outcome,"CD40, CD40 (gene 958) [15]",inactive
same,outcome,"CD69, CD69 (gene 969)",inactive
CCCCCCCCCCCC(C)=O,outcome,[1],inactive
same,outcome,[2],inactive
same,AC50,[3],31.5 µM (active)
same,outcome,[4],inactive
same,outcome,[5],inactive
same,AC50,"CD40, CD40 (gene 958) [6]",31.3 µM (active)
same,outcome,[7],inactive
same,outcome,[8],inactive
same,outcome,[9],inactive
same,outcome,[10],inactive
same,outcome,[11],inactive
same,outcome,[12],inactive
same,outcome,[13],inactive
same,AC50,[14],29.2 µM (active)
same,AC50,[17],30.8 µM (active)
same,AC50,"CD40, CD40 (gene 958) [15]",30 µM (active)
same,AC50,"CD69, CD69 (gene 969)",31.1 µM (active)
CCC1(C)C(=O)N(Cl)C(=O)N1Cl (stereo not given),outcome,[1],inactive
same,outcome,[2],inactive
same,outcome,[3],inactive
same,outcome,[4],inactive
same,outcome,[5],inactive
same,outcome,"CD40, CD40 (gene 958) [6]",inactive
same,outcome,[7],inactive
same,outcome,[8],inactive
same,outcome,[9],inactive
same,outcome,[10],inactive
same,outcome,[11],inactive
same,outcome,[12],inactive
same,outcome,[13],inactive
same,outcome,[14],inactive
same,outcome,"CD38, CD38 (gene 952)",inactive
same,outcome,"CD40, CD40 (gene 958) [15]",inactive
same,outcome,"CD69, CD69 (gene 969)",inactive
c1ccc(Nc2cccc3ccccc23)cc1,AC50,[1],29.8 µM (active) and 28.6 µM (active)
same,AC50,[3],28.8 µM (active) and 26.7 µM (active)
same,AC50,[4],31.3 µM (active) and 31.7 µM (active)
same,AC50,[5],33.8 µM (active) and 32.2 µM (active)
same,AC50,"CD40, CD40 (gene 958) [6]",22.9 µM (active) and 30.7 µM (active)
same,AC50,[7],24.5 µM (active) and 20 µM (active)
same,AC50,[8],31.5 µM (active) and 32.4 µM (active)
same,AC50,[9],34.1 µM (active) and 34.7 µM (active)
same,AC50,[10],27.8 µM (active) and 29.1 µM (active)
same,AC50,[11],2.88 µM (active) and 2.19 µM (active)
same,AC50,[12],31.2 µM (active) and 16.1 µM (active)
same,outcome,[13],inactive
same,AC50,[14],31.6 µM (active) and 29.9 µM (active)
same,AC50,"CD40, CD40 (gene 958) [15]",28.9 µM (active) and 26.5 µM (active)
same,AC50,"CD69, CD69 (gene 969)",30.4 µM (active) and 33.2 µM (active)

# Source: PubChem BioAssay (EPA / NIEHS)
